# Experiments:
# Assay in all cases: DAPPL (digital affinity profiling via proximity ligation, sequencing); 10 mM Tris-HCl pH 7.5, 50 mM NaCl, 1 mM DTT, 4% glycerol, room temperature, 30 min; GST-TFs on glutathione beads, 16-mer random dsDNA library, 0.1% formaldehyde crosslink after washing; high values mean tight binding
# Details in all cases: protein: recombinant; tags: N-terminal GST; dsDNA, one strand shown
# [1] = biological target: T1, FLI1 (Homo sapiens, UniProt Q01543 1-452)
# T1 sequence: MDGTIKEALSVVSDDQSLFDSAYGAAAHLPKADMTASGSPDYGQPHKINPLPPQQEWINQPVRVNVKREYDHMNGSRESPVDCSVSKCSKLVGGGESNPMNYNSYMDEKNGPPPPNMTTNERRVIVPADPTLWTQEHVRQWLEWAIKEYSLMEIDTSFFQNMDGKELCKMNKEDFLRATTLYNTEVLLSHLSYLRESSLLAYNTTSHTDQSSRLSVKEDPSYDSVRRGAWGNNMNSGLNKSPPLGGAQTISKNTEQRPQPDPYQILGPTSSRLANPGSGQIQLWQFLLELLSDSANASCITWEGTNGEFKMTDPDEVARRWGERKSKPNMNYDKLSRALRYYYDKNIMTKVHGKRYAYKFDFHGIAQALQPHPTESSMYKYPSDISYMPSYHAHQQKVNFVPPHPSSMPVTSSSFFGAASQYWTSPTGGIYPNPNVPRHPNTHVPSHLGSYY
# How it was run: (§1)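 Binding signal is defined as a hexamer's read frequency for one factor over its frequency for the tag-only sample. To obtain reads, GST-fused human transcription factors were expressed in yeast, captured on glutathione beads, barcoded with DNA and pooled with that sample. Pools met 200 nmole of a 16-mer random double-stranded DNA library in Tris/NaCl/DTT/glycerol buffer for 30 min at room temperature before washing, 0.1% formaldehyde crosslinking, proximity ligation (BsaI/T4 ligase, 1 h, 37 °C), PCR and Illumina NextSeq500 sequencing.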
# [2] = biological target: T2, ELK1 (Homo sapiens, UniProt P19419 1-428)
# T2 sequence: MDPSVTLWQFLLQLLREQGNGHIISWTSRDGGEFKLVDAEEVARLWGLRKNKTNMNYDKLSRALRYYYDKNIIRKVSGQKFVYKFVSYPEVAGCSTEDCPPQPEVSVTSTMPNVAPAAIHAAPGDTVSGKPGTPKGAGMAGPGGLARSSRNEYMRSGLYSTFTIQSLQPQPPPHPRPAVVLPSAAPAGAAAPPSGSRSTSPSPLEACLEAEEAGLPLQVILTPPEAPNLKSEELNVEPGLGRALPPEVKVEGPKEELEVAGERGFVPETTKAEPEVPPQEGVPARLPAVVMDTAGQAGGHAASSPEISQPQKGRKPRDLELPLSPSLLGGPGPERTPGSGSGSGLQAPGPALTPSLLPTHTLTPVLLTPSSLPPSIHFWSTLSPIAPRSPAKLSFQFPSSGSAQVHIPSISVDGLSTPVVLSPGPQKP
# How it was run: as §1
# [3] = biological target: T3, GABPA (Homo sapiens, UniProt Q06546 1-454)
# T3 sequence: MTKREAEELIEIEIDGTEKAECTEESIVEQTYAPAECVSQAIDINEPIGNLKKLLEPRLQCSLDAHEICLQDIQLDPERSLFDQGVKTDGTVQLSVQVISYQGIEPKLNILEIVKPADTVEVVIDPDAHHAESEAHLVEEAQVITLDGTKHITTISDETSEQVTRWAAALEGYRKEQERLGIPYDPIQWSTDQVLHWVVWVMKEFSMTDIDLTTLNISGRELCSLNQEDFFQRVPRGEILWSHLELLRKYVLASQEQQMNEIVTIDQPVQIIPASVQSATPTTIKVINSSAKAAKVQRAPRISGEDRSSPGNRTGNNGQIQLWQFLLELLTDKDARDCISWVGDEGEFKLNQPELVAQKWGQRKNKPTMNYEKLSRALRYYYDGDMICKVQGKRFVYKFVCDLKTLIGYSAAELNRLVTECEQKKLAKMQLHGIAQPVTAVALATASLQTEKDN
# How it was run: as §1
# [4] = biological target: T4, ERG (Homo sapiens, UniProt P11308 1-479)
# T4 sequence: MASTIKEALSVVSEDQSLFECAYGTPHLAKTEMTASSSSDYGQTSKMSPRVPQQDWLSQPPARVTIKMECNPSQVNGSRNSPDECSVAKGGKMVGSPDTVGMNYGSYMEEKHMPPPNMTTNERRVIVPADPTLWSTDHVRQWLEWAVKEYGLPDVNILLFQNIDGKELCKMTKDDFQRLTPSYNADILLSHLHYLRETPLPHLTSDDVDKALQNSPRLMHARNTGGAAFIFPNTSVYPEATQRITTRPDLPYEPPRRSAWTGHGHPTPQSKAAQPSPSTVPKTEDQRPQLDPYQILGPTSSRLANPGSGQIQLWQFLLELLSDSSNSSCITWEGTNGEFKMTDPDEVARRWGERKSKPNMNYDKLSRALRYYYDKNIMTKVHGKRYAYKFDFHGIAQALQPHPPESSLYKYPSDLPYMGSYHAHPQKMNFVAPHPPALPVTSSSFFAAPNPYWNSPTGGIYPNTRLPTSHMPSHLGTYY
# How it was run: as §1
# [5] = biological target: ELF1 (Homo sapiens, UniProt P32519 1-619)
# ELF1, sequence (P32519 whole entry): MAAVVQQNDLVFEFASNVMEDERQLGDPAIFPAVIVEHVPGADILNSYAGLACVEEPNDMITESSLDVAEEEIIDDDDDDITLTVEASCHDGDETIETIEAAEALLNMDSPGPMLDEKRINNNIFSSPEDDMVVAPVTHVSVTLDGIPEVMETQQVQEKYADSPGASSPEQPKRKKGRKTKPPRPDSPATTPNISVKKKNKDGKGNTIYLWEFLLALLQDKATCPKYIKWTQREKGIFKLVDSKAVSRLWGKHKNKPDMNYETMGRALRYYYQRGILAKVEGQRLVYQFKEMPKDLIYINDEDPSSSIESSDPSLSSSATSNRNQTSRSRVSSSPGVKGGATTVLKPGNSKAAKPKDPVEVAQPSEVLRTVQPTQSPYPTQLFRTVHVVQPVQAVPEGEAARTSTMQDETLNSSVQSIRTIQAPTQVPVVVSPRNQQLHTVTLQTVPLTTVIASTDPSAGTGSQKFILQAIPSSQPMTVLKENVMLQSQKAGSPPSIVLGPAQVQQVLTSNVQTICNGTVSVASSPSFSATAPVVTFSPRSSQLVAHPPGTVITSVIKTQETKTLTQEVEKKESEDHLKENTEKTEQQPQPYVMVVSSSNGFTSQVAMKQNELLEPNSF
# How it was run: as §1
# [6] = biological target: T5, EHF (Homo sapiens, UniProt Q9NZC4 1-300)
# T5 sequence: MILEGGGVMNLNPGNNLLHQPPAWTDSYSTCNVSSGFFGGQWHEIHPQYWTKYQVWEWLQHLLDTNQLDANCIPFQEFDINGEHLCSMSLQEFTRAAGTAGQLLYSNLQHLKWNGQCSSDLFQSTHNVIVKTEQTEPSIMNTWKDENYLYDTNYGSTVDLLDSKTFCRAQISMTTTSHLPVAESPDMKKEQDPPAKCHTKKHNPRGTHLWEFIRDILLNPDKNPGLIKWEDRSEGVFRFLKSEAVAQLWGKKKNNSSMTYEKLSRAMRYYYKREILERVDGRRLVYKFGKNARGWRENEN
# How it was run: as §1
# [7] = biological target: SPI1 (Homo sapiens, UniProt P17947 1-270)
# How it was run: as §1
# [8] = biological target: SPIB (Homo sapiens, UniProt Q01892 1-262)
# SPIB, sequence (Q01892 whole entry): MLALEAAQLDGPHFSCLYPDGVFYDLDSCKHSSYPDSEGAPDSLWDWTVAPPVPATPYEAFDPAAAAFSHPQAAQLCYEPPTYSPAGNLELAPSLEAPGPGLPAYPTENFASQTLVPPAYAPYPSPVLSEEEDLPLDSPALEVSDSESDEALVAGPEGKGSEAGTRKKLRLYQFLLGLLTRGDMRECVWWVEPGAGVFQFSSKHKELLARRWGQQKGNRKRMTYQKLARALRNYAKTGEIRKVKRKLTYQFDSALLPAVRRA
# How it was run: as §1
# [9] = biological target: T6, ELK3 (Homo sapiens, UniProt P41970 1-407)
# T6 sequence: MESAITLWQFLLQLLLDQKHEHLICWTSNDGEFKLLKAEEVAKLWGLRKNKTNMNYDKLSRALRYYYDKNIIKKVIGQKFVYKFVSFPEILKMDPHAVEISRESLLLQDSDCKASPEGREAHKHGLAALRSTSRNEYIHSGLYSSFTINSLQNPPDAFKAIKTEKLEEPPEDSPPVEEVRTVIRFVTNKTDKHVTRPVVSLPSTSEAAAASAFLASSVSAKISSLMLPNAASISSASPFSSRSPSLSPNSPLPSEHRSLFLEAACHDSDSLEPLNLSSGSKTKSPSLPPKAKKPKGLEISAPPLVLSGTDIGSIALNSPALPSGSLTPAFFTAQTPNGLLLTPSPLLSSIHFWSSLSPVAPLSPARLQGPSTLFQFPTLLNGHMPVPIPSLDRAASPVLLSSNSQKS
# How it was run: as §1
# [10] = biological target: ETV5 (Homo sapiens, UniProt P41161 1-510)
# ETV5, sequence (P41161 whole entry): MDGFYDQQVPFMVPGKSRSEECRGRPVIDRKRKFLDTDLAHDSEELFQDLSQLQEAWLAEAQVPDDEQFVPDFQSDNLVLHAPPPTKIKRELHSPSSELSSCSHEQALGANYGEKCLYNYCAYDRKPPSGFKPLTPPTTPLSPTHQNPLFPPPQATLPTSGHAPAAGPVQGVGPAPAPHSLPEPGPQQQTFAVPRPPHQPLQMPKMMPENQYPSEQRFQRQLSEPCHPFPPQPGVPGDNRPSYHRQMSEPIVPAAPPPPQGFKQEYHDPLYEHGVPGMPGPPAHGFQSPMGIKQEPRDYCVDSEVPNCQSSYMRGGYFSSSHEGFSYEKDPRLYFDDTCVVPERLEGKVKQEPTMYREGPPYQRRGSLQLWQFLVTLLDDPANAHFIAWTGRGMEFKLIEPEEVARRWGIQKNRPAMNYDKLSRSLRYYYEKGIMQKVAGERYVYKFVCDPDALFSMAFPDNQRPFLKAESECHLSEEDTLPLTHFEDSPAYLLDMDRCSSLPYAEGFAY
# How it was run: as §1
sequence,measurement,setting,value
ACCATT,binding signal,[1],"1.22 fold enrichment (6-mer frequency, TF over GST control)"
same,binding signal,[2],"1.11 fold enrichment (6-mer frequency, TF over GST control)"
same,binding signal,[3],"1.1 fold enrichment (6-mer frequency, TF over GST control)"
same,binding signal,[4],"1.12 fold enrichment (6-mer frequency, TF over GST control)"
same,binding signal,[5],"1.1 fold enrichment (6-mer frequency, TF over GST control)"
same,binding signal,[6],"1.11 fold enrichment (6-mer frequency, TF over GST control)"
same,binding signal,[7],"1.16 fold enrichment (6-mer frequency, TF over GST control)"
same,binding signal,[8],"1.11 fold enrichment (6-mer frequency, TF over GST control)"
same,binding signal,[9],"1.28 fold enrichment (6-mer frequency, TF over GST control)"
same,binding signal,[10],"1.08 fold enrichment (6-mer frequency, TF over GST control)"
